PTPN22 inh 2 = inhibitors of human LYP (PTPN22) phosphatase; recombinant LYP catalytic domain, DiFMUP fluorescence; inhibition, % at 2 µM; 0.21% of 96,000 active;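 active = inhibition at 2 µM at or above a set limit, the screen mean plus 3 SD, cut at about 24% in these data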;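 also: 0% = DMSO with enzyme and 100% = enzyme fully blocked by orthovanadate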
Target sequence (Q9Y2R2 whole entry, looked up, the tested form may be a part): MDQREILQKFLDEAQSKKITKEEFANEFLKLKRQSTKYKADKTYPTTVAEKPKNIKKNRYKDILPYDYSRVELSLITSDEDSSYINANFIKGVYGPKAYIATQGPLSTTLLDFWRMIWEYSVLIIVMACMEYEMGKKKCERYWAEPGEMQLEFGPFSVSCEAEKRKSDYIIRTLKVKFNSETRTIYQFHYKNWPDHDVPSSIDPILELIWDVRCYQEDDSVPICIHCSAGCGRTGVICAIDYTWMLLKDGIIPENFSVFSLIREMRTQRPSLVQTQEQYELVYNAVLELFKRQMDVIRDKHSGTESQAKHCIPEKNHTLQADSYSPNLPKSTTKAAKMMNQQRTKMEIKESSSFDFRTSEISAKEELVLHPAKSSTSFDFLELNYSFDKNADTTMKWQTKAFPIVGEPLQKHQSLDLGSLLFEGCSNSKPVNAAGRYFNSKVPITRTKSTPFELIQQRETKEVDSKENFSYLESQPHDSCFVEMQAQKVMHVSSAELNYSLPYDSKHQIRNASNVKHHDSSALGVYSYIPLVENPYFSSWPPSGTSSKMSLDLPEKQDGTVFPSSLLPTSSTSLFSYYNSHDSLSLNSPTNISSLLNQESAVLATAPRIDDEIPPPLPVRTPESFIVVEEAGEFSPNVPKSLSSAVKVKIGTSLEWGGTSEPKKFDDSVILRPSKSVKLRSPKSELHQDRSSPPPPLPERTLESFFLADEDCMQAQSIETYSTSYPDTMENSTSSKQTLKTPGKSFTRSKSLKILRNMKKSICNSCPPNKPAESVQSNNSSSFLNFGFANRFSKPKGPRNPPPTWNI
LYP act = LYP (human) phosphatase activation; 0.11% of 96,000 active; AID 697; activation, % at 2 µM; Q9Y2R2; recombinant LYP, DiFMUP fluorescence; 0 = plate median, 100 = signal doubled;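 active = activation at 2 µM above a set limit, the mean plus 5 SD, cut at about 37% in these data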
Measles CPE = protection of cells from measles virus | protection (pct of control), % at 4 µM | 1.5% of 140,000 active | Measles virus-infected cells, CPE protection, absorbance; in the data active = protection mostly above about 24%, no sharp cut-off; inactive = mostly below about 26%
* hit, by the source's call; . = not tested or not shown; + = active, no number. Only some compounds are listed: those with a hit (about 1.7% of all), similar ones and a draw of the others.

SMILES	PTPN22 inh 2	LYP act	Measles CPE
Cc1cccc(-c2noc(CCCC(=O)Nc3cccnc3)n2)c1	-1	-1	+
COc1ccc(/C=C(\C#N)C(=O)Nc2cc(S(=O)(=O)N3CCOCC3)ccc2N2CCCC2)cc1	.	.	15
O=C(COc1cccc2cccnc12)N/N=C1\SCC(=O)N1Cc1ccco1	1	-1	7
COc1ccc(-c2c[n+]3c4n2CCCCC4=C(c2ccc(Br)cc2)C3)cc1	1	-2	8
O=C(Nc1ccccc1SCC1CSc2nc3ccccc3c(=O)n21)c1cccc(Cl)c1 (stereo not given)	14	-10	36*
CCOc1ccc(/C(O)=C2/C(=O)C(=O)N(CC3CCCO3)C2c2ccc(C)o2)cc1 (stereo not given)	-10	8	46*
CC1CC(C)CN(CCCNC(=O)Cc2c(C(=O)O)n(C)c3ccccc23)C1 (stereo not given)	5	-2	9
CN(C(=O)COC(=O)C1c2ccccc2Oc2ccccc21)C1CCS(=O)(=O)C1 (stereo not given)	6	-6	2
Cc1nnn(C23CC4CC(CC(C(=O)NN)(C4)C2)C3)n1	.	.	33*
CC1(C)NC(=O)N(CC(O)COc2cccc(F)c2)C1=O (stereo not given)	-1	-2	21
O=C1CC(c2ccccc2)n2nc(N3C(=O)CCC3=O)nc2N1 (stereo not given)	-4	1	52*
COC(=O)c1nn(-c2ccc(Cl)cc2)c(=O)cc1Sc1ccccn1	-18	17	28*
N#Cc1ccccc1NC(=O)c1ccccc1OCC(=O)NCc1ccco1	-2	1	26
CCOC(=O)N1CCN(C(=O)Cn2ncc3ccccc32)CC1	.	.	6
CCCSc1nnc(Nc2ccccc2C)s1	4	-1	29
Cc1ccc2[nH]c3c(N4CCOCC4)ncnc3c2c1	-4	1	13
Cc1ccc(Nc2ncccc2C(N)=O)cc1	.	.	5
O=C(Cn1cnc2c(cnn2-c2ccccc2)c1=O)Nc1ccc(S(=O)(=O)N2CCOCC2)cc1	.	.	12
Cc1nc2nc3c(c(=O)n2[nH]1)CCCC3	13	-14	29*
Cn1c(=O)[nH]c(NC2CCCCC2)c(N=O)c1=O	.	.	41*
COc1ccc(C2c3ccc4ccccc4c3Oc3ncn(CCN4CCOCC4)c(=N)c32)cc1 (stereo not given)	10	-10	3
CC(C)CCn1c(Cl)nc2c1c(=O)n(C)c(=O)n2C	-8	5	31
Cc1ccc(C(=O)c2ccccc2C(=O)O)c(O)c1	-2	0	10
COc1ccc(S(=O)(=O)Cc2ccc(C(=O)NCc3cccnc3)o2)cc1	-2	0	2
COc1cc(C(=O)NCCN2CCOCC2)cc(OC)c1OC	-5	6	8
SMILES	PTPN22 inh 2	LYP act	Measles CPE
Cc1ccc(-c2csc(NC(=O)COC(=O)c3cccc(S(=O)(=O)N4CCOCC4)c3)n2)cc1	-3	5	28*
CC(=O)N1c2c(cc(Br)cc2S(=O)(=O)NCc2ccc3c(c2)OCO3)CC1C (stereo not given)	.	.	7
CC(C)(C)N=Cc1cc(-c2ccccc2)sc1O	-1	-1	41*
CC(=O)N1CCc2cc(S(=O)(=O)Nc3cccc(C(F)(F)F)c3)ccc21	0	0	27
CCOC(=O)Cc1csc(NC(=O)c2ccc(NC(C)=O)cc2)n1	-3	3	12
CCCCCCNC(=O)C(C#N)c1nc2ccccc2nc1N1CCOCC1 (stereo not given)	0	-1	47*
Cc1ccc([N+](=O)[O-])cc1-c1ccc(/C=N/NC(=O)c2cc3c(ccc4ccccc43)o2)o1	15	-14	11
Cc1ccc(NC(=O)C2CCCN(S(=O)(=O)c3cnc[nH]3)C2)c(Br)c1 (stereo not given)	-1	0	29*
CCN1C(=O)C(NC(C)=O)c2cc(OC)ccc21 (stereo not given)	-5	3	8
O=C(/C=C/c1ccc(F)cc1)Nc1cc(S(=O)(=O)N2CCOCC2)ccc1N1CCCC1	.	.	27
CN(C)C(=O)c1ccc(-c2nnc(NCc3ccccc3)c3ccccc23)cc1	.	.	11
CCCCCCNC(=O)C(C#N)c1nc2ccccc2nc1N1CCCC1 (stereo not given)	8	-8	4
Cc1nnc(SCC(=O)Nc2nc(C(C)(C)C)cs2)s1	2	1	54*
CCc1ccc(NC2=NC(C(=O)c3ccccc3)CC(=O)N2)cc1 (stereo not given)	-6	5	36
O=C(Nc1nc(-c2ccc(Cl)s2)cs1)c1ccncc1	-2	-2	58*
O=C(COc1ccc2ccccc2c1)NNC(=O)Cc1ccccc1	.	.	15
CC(C)NS(=O)(=O)c1ccc(NC(=S)NC(=O)c2ccc(-c3ccccc3)cc2)cc1	13	-8	44*
COc1ccc(NC(=O)CCN2CCCCCC2)c(OC)c1	-6	5	21

Source: PubChem (several laboratories)
